Assay results published in ChEMBL document CHEMBL1157539, “Thousands of chemical starting points for antimalarial lead identification” (Nature, 2010).

Columns and labels:
Assay type in all cases: functional
[1] = tested on: Plasmodium falciparum; experiment: GSK_TCMDC: Inhibition of Plasmodium falciparum 3D7 in whole red blood cells, using parasite LDH activity as an index of growth. Test compounds present at 2uM
[2] = tested on: Plasmodium falciparum; experiment: GSK_TCMDC: Inhibition of Plasmodium falciparum Dd2 in whole red blood cells, using parasite LDH activity as an index of growth. Test compounds present at 2uM
[3] = tested on: HepG2; experiment: GSK_TCMDC: Percent inhibition of human HepG2 cell line. Test compounds present at 10uM.

Row | Compound | Inhibition [1] | Inhibition [2] | Inhibition [3]
1 | CC(C)OC(=O)c1ccc(NC(=O)N[C@@H](Cc2ccc(O)cc2)C(=O)NC2CC3CCC(C2)N3Cc2ccccc2)cc1.O=C(O)C(F)(F)F (stereo not given in full) | 92% | 19% | 0%
2 | COc1ccc2ncc(Cl)c(N3CCC(CCNCc4ccc5c(n4)NC(=O)CS5)CC3)c2c1.Cl | 89% | 82% | 33%
3 | NCCCNc1nccc(N2CCc3ncnc(Nc4ccc(OCc5cccc(F)c5)c(Cl)c4)c3C2)n1 | 98% | 93% | 18%
4 | CCOc1cc(C(=O)Nc2cccnc2)cc(Br)c1OCCC(C)C | 88% | 51% | 4%
5 | O=C(Nc1cc2cc(-c3ccc(CN4CCCCC4)cc3)ccc2n2cnnc12)NC1CCCC1 | 100% | 98% | 78%
6 | Cc1ccc2[nH]c(-c3ccc(C=CC(=O)NCc4ccc(Cl)c(Cl)c4)cc3)nc2c1 | 96% | 18% | 5%
7 | Clc1ccc2c(NCc3ccccc3)ccnc2c1 | 100% | 100% | 40%
8 | COc1ccc2nccc([C@@H](O)CN3CCC(NC(=O)/C=C/c4ccnc5ccccc45)CC3)c2c1 | 91% | 12% | 19%
9 | CN(C)CCN(C)Cc1ccc(-c2ccc3c(Nc4ccc(F)cc4Cl)ccnc3c2)o1 | 100% | 100% | 31%
10 | Cc1ccc2cc(NC(=O)c3cccc(C(=O)Nc4ccc5nc(C)ccc5c4)n3)ccc2n1 | 92% | 23% | 21%
11 | COc1ccc(S(=O)(=O)N2CCCc3ccc(Br)cc32)cc1N1CCN(C(=O)C(Cl)(Cl)Cl)CC1 | 97% | 93% | 23%
12 | CC(=O)N(C)c1cccc(CNc2cc(C)nc(Nc3ccc(C)cc3)n2)c1 | 97% | 21% | 8%
13 | CCc1ccc(NC(=O)c2cccc(CN3CCCN(CC4CCCCC4)CC3)c2)cc1.O=C(O)C(F)(F)F | 85% | 41% | 62%
14 | Oc1cccc(-c2nc3cc(C4=NC5CCCCC5N4)ccc3[nH]2)c1 (stereo not given) | 94% | 99% | 3%
15 | COc1ccc2nccc([C@@H](O)CN3CCC(NCc4nc5c([N+](=O)[O-])cccc5[nH]4)CC3)c2c1.O=C(O)C(=O)O | 100% | 84% | 13%
16 | COc1cccc2cc(C(=O)N[C@@H](CC(C)C)C(=O)Nc3cc(F)ccc3Br)oc12 | 87% | 45% | 7%
17 | CC(C)[C@H](NC(=O)c1ccc(O)c(-c2ccc(Cl)c(Cl)c2)c1)C(=O)NCCN1CCOCC1 | 95% | 44% | 0%
18 | Cc1ccc(NC(=O)c2ccc(NCCCN3CC(C)CC(C)C3)c([N+](=O)[O-])c2)cc1F (stereo not given) | 100% | 85% | 18%
19 | CCOc1c(CNCCCCCCNCc2ccc3ccccc3c2OCC)ccc2ccccc12.CS(=O)(=O)O | 99% | 78% | 100%
20 | COc1cc(F)c2ncc(Cl)c([C@H](O)CN3CCC(NCc4ccc5c(n4)NC(=O)CO5)CC3)c2c1.Cl | 99% | 99% | 14%
21 | CCN(CCCN1CCCCC1)c1cc(C)nc(Nc2cc(C(F)(F)F)ccc2C)n1.O=C(O)C(F)(F)F | 96% | 41% | 35%
22 | CC(C)NCc1cccc(-c2cccc(NC(=O)c3cccc(Cl)c3)c2)c1.O=C(O)C(F)(F)F | 98% | 38% | 36%
23 | Cl.c1ccc(COc2ccc(Nc3ncnc4ccc(-c5ccc(CN6CCSCC6)o5)cc34)cc2)cc1 | 94% | 4% | 4%
24 | Cc1cccc2nc(-c3ccc(-c4cccc(CNCc5ccc(S(C)(=O)=O)cc5)c4)s3)[nH]c12.O=C(O)C(F)(F)F | 100% | 91% | 31%
25 | CN(C)CCNC(=O)N1CCCN(c2ncnc3cc(-c4ccccc4)sc23)CC1.O=C(O)C(F)(F)F | 96% | 37% | 5%
26 | COc1ccc(C[C@H](N)C(=O)N[C@H]2[C@@H](O)[C@H](n3cnc4c(N(C)C)ncnc43)O[C@@H]2CO)cc1.Cl | 100% | 91% | 98%
27 | CN(CCC(O)c1ccc(Cl)c(Cl)c1)CC1CC1C(=O)c1ccccc1 (stereo not given) | 98% | 96% | 11%
28 | COc1cccc2cc(C(=O)N[C@@H](CC(C)C)C(=O)N[C@H](/C=N/N(C)C(=O)OC(C)(C)C)CC(=O)OC(C)(C)C)oc12 | 87% | 67% | 5%
29 | COc1ccc(CNCc2ccccc2)cc1-c1ccc(OC)c(S(=O)(=O)NCCN2CCCC2)c1.O=C(O)C(F)(F)F | 100% | 55% | 14%
30 | C=CCOC(=O)N1CCC(CNCc2ccc(-c3cccc(-c4nc5cc(F)ccc5[nH]4)c3)cc2)C1.O=C(O)C(F)(F)F (stereo not given) | 100% | 99% | 26%
